According to article PMC5540273 (PLoS ONE, 2017):

Tested on: T1, JNK3
T1 construct: gene MAPK10
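Note: kd values determined as follow-up on hits from a single-replicate KINOMEscan panel screen.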

SMILES | Kd
COC(=O)c1c(-c2ccccc2)c2cc(Cl)ccc2c(=O)n1Cc1ccc(S(C)(=O)=O)cc1 | 14 nM
CN1CCC(n2cnc(-c3ccc(F)cc3)c2-c2ccnc(NC3CCNCC3)n2)CC1 [SB-229482] | 140 nM
CCc1nc(-c2cccc(C)c2)c(-c2ccnc(NC(=O)c3ccccc3)c2)s1 | 190 nM

Tested on: KIT

SMILES | Kd
Cn1ccc2ncnc(Oc3ccc(NC(=O)Nc4cccnc4)c(Cl)c3)c21 | 47 nM
O=C(Nc1ccccc1)Nc1ccc(Oc2ccc3nccn3n2)cc1 | 99 nM
O=C(Nc1n[nH]c2nc(-c3ccco3)c(Br)cc12)c1ccc(CN2CCCC2)cc1.O=C(O)[C@H](O)[C@@H](O)C(=O)O [SB-742352] | 66 nM
Cc1ccc(NC(=O)c2cccc(C#N)c2)cc1-c1ccc(C(=O)Nc2ccncc2)cc1 [GSK1398463] | 310 nM
Cn1cc(-c2ccc3c(c2)CCN3C(=O)Cc2cccc(C(F)(F)F)c2)c2c(N)ncnc21 [GSK2606414] | 5200 nM
COc1cc2c(Nc3cccc(NC(=O)c4ccccc4)c3)ncnc2cc1OCCCN1CCOCC1 [GSK223810] | 300 nM
COc1ccc(NC(=O)Nc2ccc(C)c(-c3ccc(C(=O)Nc4ccncc4)cc3)c2)cc1 [GSK1398475] | 44 nM

Tested on: MARK2

SMILES | Kd
CCn1c(-c2ccncc2)nc2cnccc21 [SB-735216] | > 10 µM
Cl.Cn1ccc(-c2cccc(Nc3ccnc4cc(-c5nccs5)ccc34)c2)n1 [GW525701] | > 10 µM
O=c1cc(N2CCOCC2)nc2n(Cc3cccc(Cl)c3)ccn12 [GSK2296823] | > 10 µM

Tested on: T2, MEK5
T2 construct: gene MAP2K5

SMILES | Kd
Cl.Cn1ccc(-c2cccc(Nc3ccnc4cc(-c5nccs5)ccc34)c2)n1 [GW525701] | 960 nM
O=C(Nc1n[nH]c2nc(-c3ccco3)c(Br)cc12)c1ccc(CN2CCCC2)cc1.O=C(O)[C@H](O)[C@@H](O)C(=O)O [SB-742352] | 550 nM
O=C(CCO)NCCn1ccc2ncnc(Nc3ccc(Oc4cccc(C(F)(F)F)c4)c(Cl)c3)c21 | 15 nM
OCCOCCn1ccc2ncnc(Nc3ccc(Oc4cccc(Cl)c4)c(Cl)c3)c21 | 200 nM
COc1cc2c(Nc3cccc(NC(=O)c4ccccc4)c3)ncnc2cc1OCCCN1CCOCC1 [GSK223810] | 940 nM
Cn1ccc2ncnc(Nc3ccc(Oc4cccc(Cl)c4)c(Cl)c3)c21 | 25 nM
Cl.c1ccc(Cn2ccc3cc(Nc4ncnc5ccccc45)ccc32)cc1 [GW275568] | 770 nM
Oc1ccc2ncnc(Nc3ccc(OCc4ccccc4)cc3)c2c1 [GI262866] | 82 nM
COc1cc2ncnc(Nc3ccc(OCc4ccccc4Br)c(Cl)c3)c2cc1OC.Cl [GI261590] | 98 nM
CS(=O)(=O)CCNCc1ccc(-c2ccc3ncnc(Nc4ccc(OCc5ccccc5)c(Cl)c4)c3c2)o1.Cl [GW574783] | 1000 nM
Cl.c1ccc(Cn2ncc3cc(Nc4ncnc5ccccc45)ccc32)cc1 [GW273749] | 90 nM
CCc1nc(-c2cccc(N(C)S(=O)(=O)c3ccccc3)c2)c(-c2ccnc(Nc3ccc(N4CCN(C(C)=O)CC4)nc3)n2)s1 [GSK1645895] | 7 nM
COc1ccc(-c2oc3ncnc(N)c3c2-c2ccc(OC)cc2)cc1 [SB-589132] | 3000 nM
CC(=O)Nc1n[nH]c2ncc(-c3ccccc3)cc12 [SB-548492] | 290 nM
